Compounds with a hit are over-represented: about 3.5% of the library has one in this group of screens.
BJeLR viability: kills HRASV12-expressing BJeLR cells. BJeLR (HRASV12) viability, CellTiter-Glo ATP luminescence, 48 h. inhibition, % (test concentration not listed). actives 0.17% (n = 300,000); in the data active = inhibition above about 50%; inconclusive = no clear call, values can overlap the other calls
Bead autofluor: compound fluorescence in toxin protease inhibitor counterscreen | actives 3.1% (n = 360,000) | compound autofluorescence counterscreen, microsphere flow cytometry; stronger effect = higher value | AID 624483 | fluorescence intensity (test concentration not listed); in the data active = fluorescence intensity above about 16000; inconclusive = no clear call, values can overlap the other calls
BoNT A protease: BoNT A light chain protease inhibition. actives 0.17% (n = 360,000). inhibition, % at 10 µM. multiplex microsphere protease substrate cleavage, flow cytometry; note: plate controls were buffer without enzyme for full effect and enzyme alone for no effect
Anthrax LF inh2: inhibitors of Bacillus anthracis lethal factor protease; P15917; multiplex microsphere protease cleavage assay, LF; inhibition, % at 10 µM; actives 0.12% (n = 360,000); note: plate controls were buffer without enzyme for full effect and enzyme alone for no effect
Target sequence (P15917 whole entry, looked up): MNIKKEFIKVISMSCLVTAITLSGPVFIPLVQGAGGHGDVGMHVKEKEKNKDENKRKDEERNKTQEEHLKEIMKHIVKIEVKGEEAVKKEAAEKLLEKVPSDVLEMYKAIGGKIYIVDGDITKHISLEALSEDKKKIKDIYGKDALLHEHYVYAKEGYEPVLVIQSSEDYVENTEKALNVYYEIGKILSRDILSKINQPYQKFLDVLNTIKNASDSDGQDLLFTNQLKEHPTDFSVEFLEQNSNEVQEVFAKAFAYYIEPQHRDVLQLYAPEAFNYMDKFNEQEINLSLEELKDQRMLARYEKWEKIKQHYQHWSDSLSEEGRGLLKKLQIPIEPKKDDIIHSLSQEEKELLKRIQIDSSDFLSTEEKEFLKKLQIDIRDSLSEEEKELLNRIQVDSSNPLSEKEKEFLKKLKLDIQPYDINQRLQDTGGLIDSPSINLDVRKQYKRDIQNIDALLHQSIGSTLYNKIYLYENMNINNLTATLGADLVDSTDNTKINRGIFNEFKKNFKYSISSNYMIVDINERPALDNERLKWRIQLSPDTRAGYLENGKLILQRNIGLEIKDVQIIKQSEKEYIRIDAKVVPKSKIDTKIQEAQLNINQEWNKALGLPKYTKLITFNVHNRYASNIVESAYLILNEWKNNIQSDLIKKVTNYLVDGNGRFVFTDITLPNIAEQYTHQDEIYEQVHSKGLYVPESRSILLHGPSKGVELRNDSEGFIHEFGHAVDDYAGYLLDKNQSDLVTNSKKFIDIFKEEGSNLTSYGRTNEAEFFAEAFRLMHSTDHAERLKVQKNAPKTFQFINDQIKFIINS
BoNT F protease: BoNT F light chain protease inhibition. Multiplex microsphere protease cleavage assay, flow cytometry. inhibition, % at 10 µM. actives 0.22% (n = 360,000); in the data active = inhibition above about 35%, passing the limit was not always enough; inconclusive = no clear call, values can overlap the other calls; note: plate controls were buffer without enzyme for full effect and enzyme alone for no effect
An asterisk follows results filed as active. Cut-off read from the data, not from the text of the source, unless noted: active = inhibition above about 30%; inconclusive = no clear call, values can overlap the other calls; inactive = below that.

Screening CSCc1ccc(C(=O)NCC(c2cccs2)N2CCOCC2)cc1 (stereo unspecified) returned BJeLR viability -4, Bead autofluor inconclusive, BoNT A protease -3, Anthrax LF inh2 0 and BoNT F protease 4.
`CCCN(CC(=O)Nc1ccccc1OC)C(=O)c1ccc(COc2ccccc2)o1` gave Bead autofluor 9074, BoNT A protease 0, Anthrax LF inh2 -2 and BoNT F protease 0.
For c1ccc(CSc2nncn2-c2ccccn2)cc1 the results were BJeLR viability -12, Bead autofluor 22351*, BoNT A protease 1, Anthrax LF inh2 -1 and BoNT F protease -2.
For CC1CCCCC1NC(=O)c1ccc(-n2cncn2)cc1 (stereo unspecified) the results were Bead autofluor 5421, BoNT A protease 1, Anthrax LF inh2 3 and BoNT F protease -10.
`COc1ccc(Cn2ccnc2)cc1[N+](=O)[O-]` gave Bead autofluor 2583, BoNT A protease -1, Anthrax LF inh2 0 and BoNT F protease -6.
`CCOC(=O)c1cnc(Nc2nc3ccccc3o2)nc1CSc1nnc(C)s1` gave BJeLR viability 0, Bead autofluor 3978, BoNT A protease -3, Anthrax LF inh2 2 and BoNT F protease 5.
`Cc1cc(NS(=O)(=O)c2ccc(NC(=O)c3ccco3)cc2)nc(C)n1` gave BJeLR viability -1, Bead autofluor 21969*, BoNT A protease -4, Anthrax LF inh2 -1 and BoNT F protease -9.
`COc1ccc(CC(N)c2csc(Nc3cc(NCc4ccco4)ncn3)n2)cc1` (stereo unspecified) gave Bead autofluor 4014, BoNT A protease -1, Anthrax LF inh2 -6 and BoNT F protease -23.
Screening O=C(CSc1nnc(-c2cccs2)o1)NCC1CN(Cc2ccccc2)CCO1 (stereo unspecified) returned BJeLR viability -4, Bead autofluor 20699*, BoNT A protease 1, Anthrax LF inh2 2 and BoNT F protease 3.
`CC(=O)c1ccc(OCC(O)CN2CCCC(C)C2)cc1` (stereo unspecified) gave BJeLR viability -5, Bead autofluor 5483, BoNT A protease 0, Anthrax LF inh2 -5 and BoNT F protease 2.
`CC1Oc2ccc(C#N)cc2N(Cc2ccccc2OC(F)(F)F)C1=O` (stereo unspecified) gave Bead autofluor 4037, BoNT A protease 0, Anthrax LF inh2 0 and BoNT F protease -9.
Screening CN1CCn2c1nc(N1CCCCC1)nc2=O returned BJeLR viability 1, Bead autofluor 21803*, BoNT A protease -6, Anthrax LF inh2 0 and BoNT F protease -9.
O=C(NS(=O)(=O)c1ccccc1)c1ccccc1F was read as BJeLR viability -2, Bead autofluor 2815, BoNT A protease 0, Anthrax LF inh2 4 and BoNT F protease 6.
Screening COc1cccc(NC(=O)CN(c2cccc(C(F)(F)F)c2)S(C)(=O)=O)c1 returned BJeLR viability 5, Bead autofluor 4178, BoNT A protease 0, Anthrax LF inh2 -4 and BoNT F protease -13.
For Cc1ccc(-c2nnn(CC(=O)N(c3ccccc3F)C(CC(C)C)C(=O)NCC3CCCO3)n2)cc1 (stereo unspecified) the results were BJeLR viability 0, Bead autofluor 16688*, BoNT A protease -1, Anthrax LF inh2 -4 and BoNT F protease -3.
For CCCCN(C(=O)c1ccc(S(=O)(=O)N2CCCCC2)cc1)C1CCS(=O)(=O)C1 (stereo unspecified) the results were BJeLR viability -7, Bead autofluor 5108, BoNT A protease 1, Anthrax LF inh2 2 and BoNT F protease 14.
Screening Cc1cccc(NC(=O)C2CCCN(C(=O)Nc3ccccc3)C2)c1C (stereo unspecified) returned BJeLR viability 15, Bead autofluor 22928*, BoNT A protease inconclusive, Anthrax LF inh2 -1 and BoNT F protease -4.
O[C@@H]1CN(Cc2cccs2)[C@@H](c2ccccc2)C[C@H]1n1cc(C2CC2)nn1 was read as Bead autofluor 2927, BoNT A protease 0, Anthrax LF inh2 4 and BoNT F protease 8.
CCCCSCc1ccc(C(=O)O)o1 was read as BJeLR viability -2, Bead autofluor 20913*, BoNT A protease 3, Anthrax LF inh2 0 and BoNT F protease 6.
Screening O=C(OCCNC(=O)c1ccc2ccccc2n1)c1ccc(F)cc1 returned BJeLR viability -1, Bead autofluor 16884*, BoNT A protease inconclusive, Anthrax LF inh2 1 and BoNT F protease -5.
COC(=O)CC/C(C)=N\Nc1ccc([N+](=O)[O-])cc1[N+](=O)[O-] was read as BJeLR viability 3, Bead autofluor 21329*, BoNT A protease -1, Anthrax LF inh2 0 and BoNT F protease 0.
`O=C(NC1CCCC1)C1c2ccccc2OCC(=O)N1C1CC1` (stereo unspecified) gave Bead autofluor 5844, BoNT A protease 0, Anthrax LF inh2 -6 and BoNT F protease 2.
Screening CCCNC(=O)COc1ccc(S(=O)(=O)Nc2ccc(C)cc2)cc1 returned BJeLR viability 3, Bead autofluor 22233*, BoNT A protease 2, Anthrax LF inh2 -1 and BoNT F protease 2.
`Cc1ccc(C2=N/C(=C\c3cccs3)C(=O)N2Nc2ccccc2)cc1` gave BJeLR viability -6, Bead autofluor 2321, BoNT A protease 120*, Anthrax LF inh2 64* and BoNT F protease 51*.
CC(C)[C@H](NS(=O)(=O)c1ccc(Cl)cc1)C(=O)OCC(=O)c1c(N)n(C)c(=O)n(C)c1=O was read as Bead autofluor 5910, BoNT A protease 1, Anthrax LF inh2 1 and BoNT F protease -7.
`COc1ccc(OC)c(CN2C(=O)c3ccccc3C2c2nnnn2C2CCCC2)c1` (stereo unspecified) gave Bead autofluor 6187, BoNT A protease 0, Anthrax LF inh2 -1 and BoNT F protease 6.
Screening O=C(CC(C(=O)N1CCc2ccccc21)n1ccnc1)NCc1ccccc1 (stereo unspecified) returned BJeLR viability 9, Bead autofluor 18019*, BoNT A protease 10, Anthrax LF inh2 -5 and BoNT F protease 9.
Screening CC1OC2CC(=O)OC2C2=C1C(=O)c1c(O)cccc1C2=O (stereo unspecified) returned Bead autofluor 5201, BoNT A protease -1, Anthrax LF inh2 -13 and BoNT F protease 1.
Screening COC(=O)c1c(N)c(C#N)c2n1CCCCC2 returned BJeLR viability 5, Bead autofluor 11422, BoNT A protease 0, Anthrax LF inh2 -5 and BoNT F protease -6.
For Nc1nc(Cl)cc(N2CCC(c3cc(-c4ccc(Cl)cc4Cl)n[nH]3)CC2)n1 the results were BJeLR viability -1, Bead autofluor 21717*, BoNT A protease -2, Anthrax LF inh2 -3 and BoNT F protease -6.
